Activity calls are given as the source filed them.

Experiment [1] has as its system PRMT1 (protein arginine N-methyltransferase 1). Nature of the experiment: small molecules binding arginine methyltransferase PRMT1 – biochemical, small-molecule microarray, 635 nm fluorescence, primary screen (AID 1088).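 Further: binding of Prmt1 protein to compounds spotted on small-molecule microarray slides.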 The conditions noted are these: higher = more signal.
Experiment [2] can be described thus: growth effects on S. cerevisiae YJM789 – YJM789 clinical isolate, OD600, 24 h, basal, primary screen (AID 1089).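 Further: growth of clinical yeast isolate S. cerevisiae YJM 789 seeded 1000 cells per well; test concentration not given here.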 Particulars: higher = more signal, called active from +8 up or from −8 down.
Experiment [3] can be described thus: S. pombe growth modifiers, basal conditions – strain 972, OD600, 24 h, no modulator, primary screen (AID 1090).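 Further: basal condition with compound alone and no growth modifier present; test concentration not given here.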 Particulars: S. pombe 972 growth, higher = more signal, called active from +8 up or from −8 down.
Experiment [4] can be described thus: budding yeast growth modifiers under rapamycin – strain BY4716, OD600, 96 h, primary screen (AID 1091). Further: test concentration not given here. The conditions noted are these: S. cerevisiae BY4716 + rapamycin, higher = more signal, called active from +8 up or from −8 down.
Experiment [5] addresses Torsin-1A-interacting protein 2 (Homo sapiens) (UniProt Q8NFQ8). The experiment is described as follows: small molecules binding lysate-expressed LULL1 – cell lysate, human LULL1 lysate, 635/667 nm fluorescence, primary screen (AID 1092).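 Further: probe is lysate of COS7 cells overexpressing human LULL1; score merges per-feature 667 nm fluorescence with signal-to-noise.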 Particulars: small-molecule microarray, hLULL1 lysate binding, 635 nm fluorescence; higher = more signal.
Experiment [6] can be described thus: optical density change of DRC41 E. coli – strain DRC41, OD650, 24 h, E. coli filamentation project, primary screen (AID 1093).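 Further: MC1000 strain lacking acrAB efflux and sulA so SOS filamentation is blocked; test concentration not given here.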 Particulars: E. coli DRC41 growth, higher = more signal, called active from +8 up or from −8 down.
The nature of experiment [7]: probe aLefty2 binding to arrayed compounds – biochemical, biotinylated probe, 635/667 nm fluorescence, primary screen (AID 1094).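 Further: score merges spot fluorescence near 667 nm with spot signal-to-noise ratio.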 Particulars: small-molecule microarray, higher = more signal.
Experiment [8] relates to Noggin (protein binding on small-molecule microarray). The experiment is described as follows: small molecules binding Noggin protein – biochemical, 635/667 nm fluorescence, primary screen (AID 1095).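 Further: score merges 667 nm feature fluorescence with signal to noise over triplicate slides.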 The conditions noted are these: 635 nm fluorescence, higher = more signal.
In experiment [9] the target is Neurogenic locus notch homolog protein 3 (Homo sapiens) (UniProt Q9UM47). Nature of the experiment: small molecules binding NOTCH3 protein – biochemical, 635/667 nm fluorescence, primary screen (AID 1096). Particulars: small-molecule microarray, 635 nm fluorescence, higher = more signal.
Chain of Neurogenic locus notch homolog protein 3 (Homo sapiens) (Q9UM47 whole entry, looked up): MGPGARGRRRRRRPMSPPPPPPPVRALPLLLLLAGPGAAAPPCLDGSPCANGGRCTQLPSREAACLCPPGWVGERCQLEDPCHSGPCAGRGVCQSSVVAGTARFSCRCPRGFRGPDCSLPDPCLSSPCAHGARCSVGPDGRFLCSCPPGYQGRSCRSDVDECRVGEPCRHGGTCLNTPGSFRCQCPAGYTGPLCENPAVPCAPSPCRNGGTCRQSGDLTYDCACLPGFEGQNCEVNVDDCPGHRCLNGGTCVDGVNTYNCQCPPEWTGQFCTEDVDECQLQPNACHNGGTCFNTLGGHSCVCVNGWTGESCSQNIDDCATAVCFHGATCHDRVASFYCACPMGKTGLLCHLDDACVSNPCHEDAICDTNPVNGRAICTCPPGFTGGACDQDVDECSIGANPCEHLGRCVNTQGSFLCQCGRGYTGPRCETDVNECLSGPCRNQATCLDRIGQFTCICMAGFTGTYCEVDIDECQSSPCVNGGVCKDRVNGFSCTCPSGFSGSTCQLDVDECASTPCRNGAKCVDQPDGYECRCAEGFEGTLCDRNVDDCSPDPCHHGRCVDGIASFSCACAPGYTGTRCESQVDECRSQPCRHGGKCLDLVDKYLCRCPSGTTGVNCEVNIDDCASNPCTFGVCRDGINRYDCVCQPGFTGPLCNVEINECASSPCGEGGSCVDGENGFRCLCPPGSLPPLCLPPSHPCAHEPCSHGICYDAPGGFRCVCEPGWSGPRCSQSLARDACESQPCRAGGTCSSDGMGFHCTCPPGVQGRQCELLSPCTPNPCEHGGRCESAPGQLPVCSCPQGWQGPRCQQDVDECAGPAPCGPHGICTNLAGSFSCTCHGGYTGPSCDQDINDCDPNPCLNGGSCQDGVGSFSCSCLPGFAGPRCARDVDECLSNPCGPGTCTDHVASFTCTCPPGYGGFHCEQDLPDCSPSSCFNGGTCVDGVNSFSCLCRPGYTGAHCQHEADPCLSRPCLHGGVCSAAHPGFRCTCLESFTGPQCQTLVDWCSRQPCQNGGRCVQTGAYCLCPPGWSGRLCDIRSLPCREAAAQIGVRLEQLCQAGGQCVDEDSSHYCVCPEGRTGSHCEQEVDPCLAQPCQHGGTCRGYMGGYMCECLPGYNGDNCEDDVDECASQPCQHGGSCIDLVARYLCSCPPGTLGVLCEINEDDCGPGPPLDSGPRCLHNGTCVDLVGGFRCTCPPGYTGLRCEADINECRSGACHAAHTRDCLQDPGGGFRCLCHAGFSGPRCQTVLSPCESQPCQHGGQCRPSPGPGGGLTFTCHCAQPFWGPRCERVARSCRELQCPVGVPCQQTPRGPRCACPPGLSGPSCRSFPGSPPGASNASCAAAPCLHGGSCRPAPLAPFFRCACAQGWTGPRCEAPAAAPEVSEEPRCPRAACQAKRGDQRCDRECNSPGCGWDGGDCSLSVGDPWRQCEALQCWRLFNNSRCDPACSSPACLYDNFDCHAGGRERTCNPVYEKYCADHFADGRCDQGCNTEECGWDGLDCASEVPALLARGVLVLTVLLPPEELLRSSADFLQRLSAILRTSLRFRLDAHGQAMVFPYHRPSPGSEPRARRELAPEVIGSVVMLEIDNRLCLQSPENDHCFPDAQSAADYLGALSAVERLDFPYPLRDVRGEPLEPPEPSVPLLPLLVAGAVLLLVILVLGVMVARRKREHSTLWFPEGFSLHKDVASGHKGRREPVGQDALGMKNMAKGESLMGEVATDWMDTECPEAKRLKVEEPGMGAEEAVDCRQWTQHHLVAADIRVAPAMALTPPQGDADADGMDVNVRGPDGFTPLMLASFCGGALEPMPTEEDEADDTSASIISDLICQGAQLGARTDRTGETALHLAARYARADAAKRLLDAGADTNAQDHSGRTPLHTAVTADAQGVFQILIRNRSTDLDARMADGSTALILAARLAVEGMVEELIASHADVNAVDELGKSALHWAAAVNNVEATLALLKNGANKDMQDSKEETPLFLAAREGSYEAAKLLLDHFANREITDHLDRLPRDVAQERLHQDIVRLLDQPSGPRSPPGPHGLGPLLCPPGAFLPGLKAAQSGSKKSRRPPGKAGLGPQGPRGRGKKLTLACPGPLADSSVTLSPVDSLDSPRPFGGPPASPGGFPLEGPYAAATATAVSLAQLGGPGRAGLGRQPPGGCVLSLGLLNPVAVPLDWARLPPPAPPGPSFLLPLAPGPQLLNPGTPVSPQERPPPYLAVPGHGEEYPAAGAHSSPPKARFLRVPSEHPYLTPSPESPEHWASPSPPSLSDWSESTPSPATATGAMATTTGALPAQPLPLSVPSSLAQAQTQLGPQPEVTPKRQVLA
Experiment [10] can be described thus: probe aEGFR binding to arrayed compounds – biochemical, biotinylated probe, 635/667 nm fluorescence, primary screen (AID 1097).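 Further: probe is a biotinylated anti-EGFR antibody binding compounds printed on slides; score combines fluorescence near 667 nm and signal to noise of each spot.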 Particulars: small-molecule microarray, higher = more signal.

Chain of Torsin-1A-interacting protein 2 (Homo sapiens) (Q8NFQ8 whole entry, looked up): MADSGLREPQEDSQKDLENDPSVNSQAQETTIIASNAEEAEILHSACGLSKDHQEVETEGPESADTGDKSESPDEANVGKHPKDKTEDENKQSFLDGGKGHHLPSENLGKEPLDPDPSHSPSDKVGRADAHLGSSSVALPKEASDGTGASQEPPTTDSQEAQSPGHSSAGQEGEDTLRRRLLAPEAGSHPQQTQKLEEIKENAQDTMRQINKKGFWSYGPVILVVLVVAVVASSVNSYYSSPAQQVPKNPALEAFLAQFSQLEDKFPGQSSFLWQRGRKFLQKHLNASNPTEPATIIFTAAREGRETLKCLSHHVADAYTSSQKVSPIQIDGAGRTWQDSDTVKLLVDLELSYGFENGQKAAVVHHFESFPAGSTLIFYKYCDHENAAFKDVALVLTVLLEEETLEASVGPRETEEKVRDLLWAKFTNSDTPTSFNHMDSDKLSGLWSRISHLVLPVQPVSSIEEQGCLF

In the case of `C=C1C(=O)C=C2CN(C(=O)c3ccccc3)[C@@](Cc3ccc(F)cc3)(C(=O)OC)[C@@H]12`, the composite z-score in experiment [1] turned out to be 0.356; in experiment [5], 3.47; in [7], 0.513; in experiment [8], 0.0319; in experiment [9], 1.05; in experiment [10], 0.0071. Moreover, the z-score in [2] was -23.7 (active); in experiment [3], -15.9 (active); in experiment [4] it was -2.6 (inactive); in experiment [6] it was -0.57 (inactive).
With `[N-]=[N+]=Nc1ccccc1C[C@@]1(C(=O)NCc2ccccc2)N=C(c2ccc(OCCCO)cc2)O[C@@H]1c1ccccc1`, the composite z-score in experiment [1] was 1.54; in experiment [5], 3.02; in [7], 0.271; in experiment [8] it was 0.922; in [9], 1.03; in experiment [10], 0.1. Besides, the z-score is -1.27 (inactive) in experiment [2], 0.326 (inactive) in [3], 5.57 (inactive) in experiment [4] and 0.594 (inactive) in [6].
Take `NCCCCCCNC(=O)[C@@H]1C[C@@H]2C(=O)NCC(=O)N2[C@@H]1c1cccc(OCCO)c1`: the composite z-score is 1.37 in experiment [1]; 2.11 in [5]; 0.0997 in experiment [7]; 1.12 in experiment [8]; 0.783 in experiment [9]; 0.0988 in experiment [10]. The z-score in [2] is -0.205 (inactive); in experiment [3], -0.542 (inactive); in experiment [4] it was -0.138 (inactive); in experiment [6], 1.04 (inactive).
With `COc1ccc(CCNC(=O)[C@@H]2c3ccccc3C(=O)N(Cc3cc(F)cc(C(F)(F)F)c3)[C@H]2c2ccc(CO)cc2)cc1`, the composite z-score in [1] came out at 1.54; in experiment [5], 2.21; in experiment [7], 0.159; in [8], 0.415; in experiment [9] it was 0.195; in experiment [10], 0.179. Also, the z-score in [2] is -0.0253 (inactive); in experiment [3], -0.131 (inactive); in experiment [4] it was 0.142 (inactive); in experiment [6] it was 1.02 (inactive).
On to `COCCCNC(=O)[C@@]1(c2ccc([N+](=O)[O-])cc2)CC(=O)N(C2CCCCC2)[C@@H]1c1ccc(CO)cc1I`, for which the composite z-score in [1] is 1.54; in experiment [5], 0.83; in experiment [7], 0.0561; in experiment [8], 0.39; in experiment [9] it was 0.0429; in experiment [10], -0.0967. The z-score in experiment [2] was -0.307 (inactive); in experiment [3], -0.314 (inactive); in experiment [4], -0.0938 (inactive); in experiment [6], 0.556 (inactive).
Consider `COc1ccc([Si](C)(C)[C@H]2[C@H](CC(=O)N(CCO)Cc3ccccc3)O[C@@]3(C(=O)N(Cc4ccc(N5C(=O)c6cccc7cccc5c67)cc4)c4ccccc43)[C@@H]2C)cc1`, for which the composite z-score is 1.48 in experiment [1]; 2.15 in experiment [5]; 0.748 in experiment [7]; 1.36 in [8]; 1.12 in experiment [9]; 0.0059 in experiment [10]. Moreover, the z-score in experiment [2] was 0.614 (inactive); in [3], 0.685 (inactive); in experiment [4], 2.87 (inactive); in [6] it was 0.222 (inactive).
For `C=C(CCCC)/C(=C/C[C@@H](OC(C)=O)c1ccc(OCCO)cc1)c1cc(C(=O)OC)ccc1OC`, the composite z-score in experiment [1] was 1.55; in experiment [5], 2.27; in experiment [7] it was 0.0677; in experiment [8], 0.0148; in [9], 0.467; in experiment [10], -0.0828. In addition, the z-score in experiment [2] is -0.201 (inactive); in experiment [3], -0.52 (inactive); in [4], -0.645 (inactive); in experiment [6] it was 0.0811 (inactive).
`[N-]=[N+]=NCc1ccccc1[C@H]1OC(c2ccc(OCCCO)cc2)=N[C@@]1(CCS(=O)(=O)c1ccccc1)C(=O)NCCN1CCOCC1`: the composite z-score in experiment [1] amounted to 1.56; in experiment [5] it was 3.5; in [7] it was 0.181; in experiment [8], 0.0038; in [9], 1.06; in [10], 0.214. In addition, the z-score was 0.917 (inactive) in experiment [2], 0.306 (inactive) in experiment [3], 1.27 (inactive) in experiment [4] and -0.0501 (inactive) in [6].
In the case of `C=CC[C@]1(C(=O)NCCN2CCOCC2)N=C(c2ccc(OCCCO)cc2)O[C@H]1c1ccccc1`, the composite z-score in [1] is 1.17; in experiment [5] it was 2.65; in experiment [7], 0.0365; in experiment [8] it was 0.816; in experiment [9], -0.398; in experiment [10], 0.174. The z-score was -1.24 (inactive) in experiment [2], -0.577 (inactive) in [3], -1.15 (inactive) in [4] and 0.0059 (inactive) in experiment [6].
`C=C(COC)/C(=C/C[C@@H](OC(C)=O)c1cccc(OCCO)c1)c1cnc2ccccc2c1`: the composite z-score was 1.38 in experiment [1]; 1.07 in experiment [5]; 0.0303 in experiment [7]; 0.822 in [8]; 1.04 in experiment [9]; -0.0653 in experiment [10]. In addition, the z-score was -2.07 (inactive) in experiment [2], -6.62 (inactive) in experiment [3], -1.38 (inactive) in [4] and 1.03 (inactive) in [6].
Turning to `O=C1O[C@H](c2ccccc2)[C@H](c2ccccc2)N2[C@H]1[C@@H](C(=O)N1CCCCCCC1)[C@]1(C(=O)Nc3ccc(C#CCCO)cc31)[C@H]2c1ccc(O)cc1`, the composite z-score in experiment [1] turned out to be 1.54; in [5] it was 5.04; in experiment [7], 1.78; in [8], 0.731; in [9], 1.02; in experiment [10], 1.38. The z-score in [2] is 0.6 (inactive); in [3] it was -0.36 (inactive); in experiment [4], 1.45 (inactive); in [6], 2.08 (inactive).
